In all, about 18,000 sequences were measured (“TetR repression strength (sort-seq, GFP reporter)”: median about 0.23, highest 2% from about 0.68 on). Shown is part of a subset that was picked to be rich in the highest values.

The target of this assay is TetR (class B, Tn10) (UniProt P04483). Kind of assay: TetR repression strength (sort-seq, GFP reporter) (relative to tetO2 = 1); higher = stronger repression. The conditions noted are these: E. coli. The procedure, abridged: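 Repression strength is the top bin index plus one minus the read-weighted mean bin, relative to the unaltered operator's value. A low-copy library in E. coli SIG10-MAX randomized eight operator positions between a constitutive promoter and sfGFP, with TetR expressed constitutively; cells grew 5 h at 37 °C in LB with 50 µg/mL chloramphenicol and 10^6 were FACS-sorted into 13 bins that were each Illumina-sequenced. Three independent transformations were averaged, keeping only members with ≥30 reads in all replicates and CV ≤0.5.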
Sequence of TetR (class B, Tn10) (P04483 whole entry): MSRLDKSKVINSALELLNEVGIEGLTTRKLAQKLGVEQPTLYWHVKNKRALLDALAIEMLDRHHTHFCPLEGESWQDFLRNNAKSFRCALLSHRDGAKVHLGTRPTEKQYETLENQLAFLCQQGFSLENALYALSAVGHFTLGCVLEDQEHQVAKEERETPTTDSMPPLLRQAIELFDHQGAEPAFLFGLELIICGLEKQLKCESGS
As to TCCCTTTTAGTGATAGAGA, the TetR repression strength was found to be 0.512.
The same measure for TCCCATTCAGTGCACGAGA: 0.691; for TCCCCGCGAGTAGGGGAGA: 0.245.
In the case of TCCCCAGTAGTGGGCGAGA it was 0.963; in that of TCCCCACTAGTGAAGGAGA, 0.203.
In the case of TCCCACGTAGTGCAAGAGA it was 0.62.
As for TCCCTATCAGTTATCGAGA, the TetR repression strength is 0.859.
The same measure for TCCCGGGAAGTTACAGAGA: 0.0346; for TCCCGCAGAGTGTAGGAGA: 0.191.
In the case of TCCCGTTCAGTGCTAGAGA it was 0.681.
The same measure for TCCCTGTTAGTTTGTGAGA: 0.4; for TCCCTAGTAGTAGTGGAGA: 0.159; for TCCCTAGTAGTGATCGAGA: 0.37.
Consider TCCCTCGAAGTGATCGAGA, for which the TetR repression strength was determined as 0.343.
TCCCCAGCAGTGATGGAGA displayed a TetR repression strength of 0.2.
In turn, TCCCGTGCAGTGGGAGAGA had a TetR repression strength of 0.177.
The same measure for TCCCGAGCAGTGATTGAGA: 0.701; for TCCCTATCAGTCGCCGAGA: 0.455; for TCCCCGGCAGTATGTGAGA: 0.189.
The same measure for TCCCCTTGAGTATGTGAGA: 0.409; for TCCCTTGGAGTCGTTGAGA: 0.304; for TCCCTCTCAGTAATAGAGA: 0.686.
In the case of TCCCGAGAAGTGCCTGAGA it was 0.178; in that of TCCCCACTAGTAAATGAGA, 0.726.
TCCCCATGAGTTAGCGAGA: the TetR repression strength was 0.188.
In the case of TCCCCGCAAGTCTAGGAGA it was 0.739.
In the case of TCCCTGTAAGTATGGGAGA it was 0.174; in that of TCCCGGATAGTGGGTGAGA, 0.0875; in that of TCCCCTGCAGTATTAGAGA, 0.211.
In the case of TCCCACCGAGTACGGGAGA it was 0.135; in that of TCCCCACGAGTGGATGAGA, 0.382; in that of TCCCGGCGAGTAGAAGAGA, 0.418.
TCCCTATAAGTGGCCGAGA displayed a TetR repression strength of 0.719.
The same measure for TCCCTCTTAGTGTGGGAGA: 0.0777; for TCCCAACTAGTCGTCGAGA: 0.214; for TCCCCGTGAGTACGTGAGA: 0.226.
In the case of TCCCTGTCAGTCACCGAGA it was 0.664; in that of TCCCGGGGAGTGCTGGAGA, 0.359.
The same measure for TCCCTGAGAGTGATCGAGA: 0.0416.
For the sequence TCCCCAAAAGTTTTGGAGA, the TetR repression strength is 0.276.
The same measure for TCCCGGGAAGTGGGGGAGA: 0.274; for TCCCGGGTAGTTAGTGAGA: 0.166.
As to TCCCTATTAGTGCTAGAGA, the TetR repression strength was 0.466.
TCCCAGGGAGTTTTAGAGA displayed a TetR repression strength of 0.305.
The same measure for TCCCCATGAGTAGTCGAGA: 1.03; for TCCCGTCAAGTACCCGAGA: 0.325.
In the case of TCCCTTTAAGTTCACGAGA, the TetR repression strength came out at 0.199.
The sequence TCCCGGACAGTTGGAGAGA registered a TetR repression strength of 0.299.
In the case of TCCCTATCAGTGAGTGAGA it was 0.79.
In the case of TCCCCCCCAGTGGATGAGA it was 0.232; in that of TCCCATGCAGTTTGGGAGA, 1.07; in that of TCCCGACTAGTGATAGAGA, 0.632.
For TCCCGACGAGTAGCAGAGA, the TetR repression strength is 0.486.
TCCCTTAAAGTCTACGAGA showed a TetR repression strength of 0.771.
The same measure for TCCCCCGTAGTGGGAGAGA: 0.312; for TCCCGTCGAGTCAGGGAGA: 0.367.
In the case of TCCCGCCTAGTCACTGAGA it was 0.682.
The same measure for TCCCATCAAGTTAATGAGA: 0.0658; for TCCCGTAGAGTAATGGAGA: 0.344.
Sequence TCCCAATGAGTGGGCGAGA registered a TetR repression strength of 0.238.
The same measure for TCCCGCGTAGTTAATGAGA: 0.421; for TCCCGGTCAGTGGTCGAGA: 0.633.
The same measure for TCCCGAGCAGTTGGTGAGA: 0.317; for TCCCGGGTAGTGGTGGAGA: 0.277.
In the case of TCCCTGGGAGTTAGTGAGA it was 0.146.
With TCCCGTGGAGTGTCCGAGA, the TetR repression strength amounted to 0.821.
Sequence TCCCAACCAGTCATGGAGA gave a TetR repression strength of 0.159.
In the case of TCCCGTACAGTGGGGGAGA it was 0.145.
The same measure for TCCCGGACAGTCATCGAGA: 0.216; for TCCCAGTCAGTGATCGAGA: 0.322; for TCCCCTGTAGTGTTTGAGA: 0.396.
In the case of TCCCAGCTAGTGACGGAGA it was 0.226.
Consider TCCCCGCCAGTGACCGAGA, for which the TetR repression strength is 0.207.
The same measure for TCCCGCGGAGTCACTGAGA: 0.415; for TCCCGGGTAGTCCGGGAGA: 0.112.
In turn, TCCCGGATAGTATCAGAGA came in with a TetR repression strength of 0.893.
In the case of TCCCAGTTAGTTGAGGAGA it was 0.231.
The same measure for TCCCCCACAGTTATAGAGA: 0.524.
In the case of TCCCGAACAGTGGGTGAGA it was 0.949; in that of TCCCCTGGAGTCGGGGAGA, 0.222.
For the sequence TCCCATGGAGTTTTAGAGA, the TetR repression strength was 0.281.
The same measure for TCCCGCGGAGTGGCGGAGA: 0.119.
TCCCGGGGAGTTCGGGAGA gave a TetR repression strength of 0.307.
The same measure for TCCCTTTCAGTGAGTGAGA: 0.488.
In the case of TCCCGCGAAGTGAGCGAGA it was 0.248.
The same measure for TCCCTTTCAGTATGGGAGA: 0.422; for TCCCTTAAAGTACAGGAGA: 0.125; for TCCCGTTCAGTCTCAGAGA: 0.307.
TCCCGGTCAGTGGCCGAGA yielded a TetR repression strength of 0.523.
The same measure for TCCCGGGCAGTCGTGGAGA: 0.285.
In the case of TCCCTTTCAGTGATTGAGA it was 0.713; in that of TCCCTATCAGTTGTGGAGA, 0.726; in that of TCCCACTCAGTTAGGGAGA, 0.268.
Sequence TCCCGTTGAGTATATGAGA showed a TetR repression strength of 0.229.
The same measure for TCCCGGGCAGTGGGCGAGA: 0.253.
In the case of TCCCAATGAGTCAATGAGA it was 0.207; in that of TCCCGCCCAGTAGGGGAGA, 0.163.
In the case of TCCCTTCTAGTCTTTGAGA it was 0.693.
The sequence TCCCTAAGAGTAAACGAGA came in with a TetR repression strength of 0.446.
The same measure for TCCCGGACAGTGTGTGAGA: 0.2; for TCCCAGCAAGTAGGGGAGA: 0.289.
The same measure for TCCCGCTGAGTTTTTGAGA: 0.307; for TCCCTATGAGTGTGGGAGA: 0.223.
The same measure for TCCCCGTCAGTGCGCGAGA: 0.229; for TCCCTGCTAGTGGAGGAGA: 1.14.
TCCCTCGCAGTGGATGAGA displayed a TetR repression strength of 0.323.
Sequence TCCCAGTAAGTCGGGGAGA had a TetR repression strength of 0.698.

Values taken from a collection of fitness landscapes (doi:10.1038/s41467-024-54723-y).
